# Data taken from PubChem BioAssay (Tox21).
# “And” between values parts separate entries of the source, which are not always exact repeats. Equal values may be shown once. Results filed as inconclusive are left out. The source made the active and inactive calls. The call rests on the fitted dose curve; in most records, active means well fitted cell-killing curve with a large enough effect in the repeat runs; inconclusive means weak or mixed curves, or effect the other way; inactive means no such curve, though single readings can be large or run the other way.
# Experiment: qHTS assay to identify small molecule antagonists of the glucocorticoid receptor (GR) signaling pathway - cell viability counter screen (AID 720693); further: nearly all actives have a fitted effect of over 55% in size
# Details: GR-bla HeLa viability, CellTiter-Glo luminescence, 18 h, with 5 nM dexamethasone present; series mostly up to 58.5 µM; viability change, negative = cytotoxic: at the top concentration
# On the % scale 0 is the no-effect control and ±100 the full control effect; potency means the concentration at half of the fitted maximal effect.
Compound,"viability change, negative = cytotoxic",Potency
CC1(C)[C@H](C(=O)O[C@H](C#N)c2cccc(Oc3ccccc3)c2)[C@@H]1C=C(Br)Br,-9.72% [at 78.9 µM] (inactive),–
CCC1(C2=NCCN2)Cc2ccccc2O1 (configuration not stated),-10.2% (inactive),–
C=C(Cl)Cl,-5.36% [at 78.9 µM] (inactive),–
ClCc1ccccc1Cl,-7.07% [at 78.9 µM] (inactive),–
CCC1(CCC(C)C)C(=O)NC(=O)NC1=O,1.32% (inactive),–
CCCN(CCC)c1c([N+](=O)[O-])cc(C(C)C)cc1[N+](=O)[O-],–,inactive
CCCCCCCCn1sccc1=O,–,inactive
CC(C)(C)CC(C)(C)c1ccc(O)cc1,–,24.5 µM (active)
Nc1c(Br)cc(Br)c2c1C(=O)c1ccccc1C2=O,-6.26% [at 27 µM] (inactive),–
CC(Oc1cccc(Cl)c1)C(=O)O (configuration not stated),2.9% (inactive),–
N#CC(C#N)=Cc1ccc(O)c(O)c1,-4.13% (inactive),–
Clc1ccc2ccccc2c1,-2.78% [at 78.9 µM] (inactive),–
CCOC(=O)c1cncn1C(C)c1ccccc1 (configuration not stated),-8.81% [at 27 µM] (inactive),–
Cc1cnc(C2=NC(C)(C(C)C)C(=O)N2)c(C(=O)O)c1 (configuration not stated),-0.0798% (inactive),–
Cc1nc(N(C)C)nc(OC(=O)N(C)C)c1C,-4.02% (inactive),–
CCCCCBr,-1.59% [at 78.9 µM] (inactive),–
O=C(O)c1cc(Cl)ccc1Cl,23.2% (inactive),–
O=C(Cl)OCCOCCOC(=O)Cl,0.81% (inactive),–
CN(C)N,-0.379% (inactive),–

Compound,"viability change, negative = cytotoxic",Potency
C=CCOCC1CO1 (configuration not stated),38.6% (inactive),–
C[CH2][Hg][S]c1ccccc1C(=O)O,–,7.56 µM (active) and 6.16 µM (active)
O=C(O)C(Cl)(Cl)Br,-5.98% [at 78.9 µM] (inactive),–
CCC(C)(C)c1ccc(O)c(C(C)(C)CC)c1,–,19.3 µM (active) and 19.5 µM (active)
CCC1(CC)C(=O)NC(=O)NC1=O,-0.39% (inactive),–
O=C(N[C@H]1CN2CCC1CC2)c1ccc2c(c1)OCCO2,-0.552% (inactive),–
O=C1CC[C@@]2(O)[C@H]3Cc4ccc(O)c5c4[C@@]2(CCN3CC2CC2)[C@H]1O5,-0.382% (inactive),–
O=CC=O,–,inactive
CCOP(=O)(O)C(N)=O,-2.89% (inactive),–
COCc1cnc(C2=NC(C)(C(C)C)C(=O)N2)c(C(=O)O)c1 (configuration not stated),-0.635% (inactive),–
CC(Cl)C(=O)O (configuration not stated),-0.695% [at 78.9 µM] (inactive),–
CCCCOC(=O)CCC(=O)OCCCC,-0.382% (inactive),–
O=C(NCNC(=O)NC1C(=O)NC(=O)N1CO)NC1C(=O)NC(=O)N1CO (configuration not stated),–,inactive
CCCC[N+](CCCC)(CCCC)CCCC,9.45% (inactive),–
O=C(O)COc1cc(Cl)c(Cl)cc1Cl,–,inactive
FC(F)OC(F)(F)C(F)Cl (configuration not stated),–,inactive
NNCCO,-8.72% (inactive),–
NP(N)(=O)NC(=O)c1ccc(F)cc1,15.7% (inactive),–
